Measured values as given in the supplement of paper PMC9694430.

How the values were obtained:
Test in all cases: thermal shift delta Tm vs DMSO control; higher = stronger stabilization (binding)
Conditions in all cases: 12.5 µM; protein concentration 2 µM
LOC_OS02G45750-cb003 = test system: LOC_OS02G45750-cb003
Summary of the method: (§1)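 Heating from 25°C to 95°C at 0.05°C/s, fluorescence was recorded for 19.5 μl wells of 2 μM E. coli-expressed, purified rice kinase domain in 100 mM potassium phosphate pH 7.5, 150 mM NaCl, 10% glycerol and 5 × SYPRO Orange with compound in DMSO. Boltzmann fits gave melting temperatures for this differential scanning fluorimetry assay. The shift reported is the mean of three replicates against the DMSO-only protein.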

LOC_OS02G54510-cb004 = test system: LOC_OS02G54510-cb004
Summary of the method: as §1

LOC_OS03G04050-cb001 = test system: LOC_OS03G04050-cb001
Summary of the method: as §1

LOC_OS03G12390-cb001 = test system: LOC_OS03G12390-cb001
Summary of the method: as §1

LOC_OS03G27990-cb004 = test system: LOC_OS03G27990-cb004
Summary of the method: as §1

LOC_OS03G50450-cb001 = test system: LOC_OS03G50450-cb001
Summary of the method: as §1

LOC_OS03G50810-cb003 = test system: LOC_OS03G50810-cb003
Summary of the method: as §1

LOC_OS04G35114-cb001 = test system: LOC_OS04G35114-cb001
Summary of the method: as §1

LOC_OS04G38480-cb003 = test system: T1, LOC_OS04G38480-cb003
T1 sequence (whole entry): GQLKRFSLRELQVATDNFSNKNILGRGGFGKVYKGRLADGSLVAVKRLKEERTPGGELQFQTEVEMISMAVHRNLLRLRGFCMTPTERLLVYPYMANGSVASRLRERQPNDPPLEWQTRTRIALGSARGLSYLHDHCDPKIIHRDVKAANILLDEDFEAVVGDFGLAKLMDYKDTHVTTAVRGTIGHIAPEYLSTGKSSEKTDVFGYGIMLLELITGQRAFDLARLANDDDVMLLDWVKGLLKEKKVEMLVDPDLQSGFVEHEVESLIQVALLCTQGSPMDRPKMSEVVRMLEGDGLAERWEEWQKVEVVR
Summary of the method: as §1

LOC_OS04G41100-cb001 = test system: T2, LOC_OS04G41100-cb001
T2 sequence (whole entry): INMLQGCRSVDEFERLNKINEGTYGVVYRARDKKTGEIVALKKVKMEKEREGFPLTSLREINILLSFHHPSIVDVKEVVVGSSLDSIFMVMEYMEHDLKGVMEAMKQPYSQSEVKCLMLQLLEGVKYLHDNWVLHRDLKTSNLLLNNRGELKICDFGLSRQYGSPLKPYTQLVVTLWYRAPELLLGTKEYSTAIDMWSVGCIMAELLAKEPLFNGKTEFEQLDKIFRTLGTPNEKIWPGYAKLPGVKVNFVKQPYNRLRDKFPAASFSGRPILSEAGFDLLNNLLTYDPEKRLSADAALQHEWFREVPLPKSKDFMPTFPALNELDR
Summary of the method: as §1
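Further: purified Escherichia coli-expressed rice kinase domain construct.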

Row | Compound | thermal shift delta Tm (LOC_OS02G45750-cb003) | thermal shift delta Tm (LOC_OS02G54510-cb004) | thermal shift delta Tm (LOC_OS03G04050-cb001) | thermal shift delta Tm (LOC_OS03G12390-cb001) | thermal shift delta Tm (LOC_OS03G27990-cb004) | thermal shift delta Tm (LOC_OS03G50450-cb001) | thermal shift delta Tm (LOC_OS03G50810-cb003) | thermal shift delta Tm (LOC_OS04G35114-cb001) | thermal shift delta Tm (LOC_OS04G38480-cb003) | thermal shift delta Tm (LOC_OS04G41100-cb001)
1 | COc1cc2nccc(Oc3ccc(NC(=O)Nc4cc(C)on4)c(Cl)c3)c2cc1OC [Tivozanib (AV-951)] | 2.56 °C | 3.55 °C | 0.02 °C | 1.3 °C | 0.02 °C | -0.03 °C | 2.67 °C | 3.47 °C | 4.03 °C | 0.72 °C
2 | O=c1cc(N2CCOCC2)oc2c(-c3ccccc3)cccc12 | 0.29 °C | 0 °C | 0.47 °C | 0.68 °C | -0.02 °C | 0.21 °C | 0.41 °C | 0.16 °C | 0.52 °C | 0.8 °C
3 | Cc1cc(C(=O)Nc2nc3cccc(Cl)c3n2[C@@H]2CCCCN(C(=O)/C=C/CN(C)C)C2)ccn1 [Nazartinib (EGF816, NVS-816)] | 0.42 °C | 0.81 °C | 0.51 °C | 2.23 °C | 1.56 °C | 0.64 °C | 0.51 °C | 1.87 °C | 2.14 °C | 0.6 °C
4 | CN(C)Cc1cccc(N/C(=C2\C(=O)Nc3cc(C(N)=O)ccc32)c2ccccc2)c1 | 1.35 °C | 0.37 °C | 0.38 °C | 3.49 °C | 3.05 °C | 0.35 °C | 1.47 °C | 3.48 °C | 0.38 °C | 0.47 °C
5 | CN1CCC(COc2cnc(-c3cccc(Cn4nc(-c5cccc(C#N)c5)ccc4=O)c3)nc2)CC1 | -0.03 °C | -0.06 °C | 0.23 °C | -0.02 °C | 0.03 °C | 0.11 °C | 0.09 °C | 1.33 °C | 0.26 °C | 0.35 °C
6 | COc1ccc(COc2ccc(Cc3cnc(N)nc3N)cc2OC)cc1 | 0.53 °C | 0.05 °C | 0.43 °C | -0.14 °C | 0.29 °C | 0.04 °C | 0.55 °C | 0.34 °C | 1.41 °C | 0.24 °C
7 | C[C@@H](N)[C@H]1CC[C@H](C(=O)Nc2ccncc2)CC1 | 0.42 °C | -0.03 °C | 0.29 °C | 0.52 °C | 0.09 °C | 0.25 °C | 0.21 °C | 0.03 °C | 1.42 °C | 0.81 °C
8 | O=C(O)CCC(=O)Nc1ccc(Br)cn1 [Bikinin] | 0.64 °C | 0.11 °C | 0.3 °C | 0.13 °C | 0.19 °C | 0.33 °C | 0.43 °C | 0.74 °C | 1.47 °C | 0.42 °C
9 | CCN1CCN(Cc2ccc(Nc3ncc(F)c(-c4cc(F)c5nc(C)n(C(C)C)c5c4)n3)nc2)CC1 | 3.28 °C | 0.25 °C | 0.17 °C | 1.39 °C | 0.47 °C | 0.16 °C | 2.97 °C | 2.79 °C | 1.91 °C | 5.62 °C
